The full list was thinned out, with hits kept by preference.
Cycloheximide cs = counter-screen for Shiga toxin inhibitors: cycloheximide protein synthesis inhibition | 12% of 300,000 active | max response, % | cell reporter, cycloheximide protein synthesis inhibition counterscreen; in the data active = max response mostly above about 13%, no sharp cut-off; inactive = mostly below about 14%; note: read at 38.3 µM for the half of the compounds with a filed dose; 0% is about no effect
Sm TGR inh = blocks Schistosoma mansoni thioredoxin glutathione reductase; Q962Y6; purified TGR, DTNB reduction, TNB absorbance 405 nm; Potency, µM (highest dose often 114 µM), without a hit: at the top dose activity change, negative = inhibition, usual class: inhibitors; 3% of 360,000 active; AID 485364; note: potency is the fitted concentration of half-maximal effect; % is set by controls: 0 for no effect and ±100 for the full control effect; nearly all actives have a fitted effect of over 60% in size
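TGR 20 nM + NADPH 100 uM (dispensed conc.), cpd preinc 15 min RT; start with NADPH (500 uM addition) then DTNB (15 mM addition). Kinetic TNB absorbance, 405 nm filter. Four-parameter Hill fit across titration.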
LmPK inhibitor = LmPK (Leishmania mexicana) enzyme inhibition; Potency, µM (top dose mostly 57.5 µM), for inactives: at the top dose activity change, negative = inhibition, most hits filed as inhibitors; purified LmPK, Kinase-Glo ATP luminescence, 1 h; 0.37% of 290,000 active; AID 1721; Q27686; note: potency is the fitted concentration of half-maximal effect; % is set by controls: 0 for no effect and ±100 for the full control effect
Target sequence (Q27686 whole entry, looked up): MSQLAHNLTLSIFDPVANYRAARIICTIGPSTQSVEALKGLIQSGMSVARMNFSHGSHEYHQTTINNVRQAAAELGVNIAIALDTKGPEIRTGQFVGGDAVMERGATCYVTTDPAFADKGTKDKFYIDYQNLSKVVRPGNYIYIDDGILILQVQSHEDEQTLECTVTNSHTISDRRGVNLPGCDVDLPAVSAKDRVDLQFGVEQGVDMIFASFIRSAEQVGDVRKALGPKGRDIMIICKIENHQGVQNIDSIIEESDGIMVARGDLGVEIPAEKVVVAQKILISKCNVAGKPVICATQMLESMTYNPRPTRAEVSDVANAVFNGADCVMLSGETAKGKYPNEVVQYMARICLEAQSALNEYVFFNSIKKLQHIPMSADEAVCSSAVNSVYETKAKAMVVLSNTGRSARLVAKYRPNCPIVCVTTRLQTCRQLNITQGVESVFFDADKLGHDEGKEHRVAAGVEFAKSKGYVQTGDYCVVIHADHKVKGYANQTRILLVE
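ATP generated from ADP (0.1 mM) and PEP (0.5 mM) by 0.1 nM LmPK over 1 h at room temperature (pH 7.2 imidazole buffer) was detected by coupled luciferase luminescence. Values were normalized to uninhibited and no-enzyme wells.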
Tb PYK inh = T. brucei pyruvate kinase inhibition; Q57TT1; TbPYK enzyme, Kinase-Glo Plus ATP luminescence, 45 min; Potency, µM (titrated, usually from 76.8 µM), for inactives: at the top dose activity, negative = inhibition, usual class: inhibitors; 0.12% of 410,000 active; AID 624173; note: potency is the fitted concentration of half-maximal effect; % is set by controls: 0 for no effect and ±100 for the full control effect; nearly all actives have a fitted effect of over 50% in size
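Enzyme and substrate buffer are dispensed first and compound is pin-transferred. ADP at 130 uM final then starts the reaction, which runs 45 min at room temperature. Detection reagent is added for 10 min before luminescence is imaged.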
FBPA Giardia inh = inhibitors of Giardia lamblia fructose-1,6-bisphosphate aldolase; Potency, µM (doses to about 59.6 µM), for inactives: at the highest dose activity, negative = inhibition, most hits filed as inhibitors; purified Giardia FBPA; AID 2451; 0.71% of 290,000 active; note: potency is the fitted concentration of half-maximal effect; % is set by controls: 0 for no effect and ±100 for the full control effect; nearly all actives have a fitted effect of over 55% in size
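40 nM FBPA preincubated 10 min at RT with compound (up to 57.5 uM final), then substrate plus GAPDH/TPI/NAD/arsenate coupling and diaphorase/resazurin added. Fluorescence read after 20 min at RT, 525/598 nm.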
Shiga toxin inh = Shiga toxin inhibition. AID 2315. inhibition, % at 38.7 µM. 9.2% of 290,000 active. Vero cells, Shiga toxin protein synthesis inhibition reporter; in the data active = inhibition mostly above about 28%, no sharp cut-off; inactive = mostly below about 43%; note: 0% is about no effect
Active calls of the source: *; u = inconclusive; x = not tested or not shown; + = active, no number; [ ] = remark or other dose. Unless noted, calls come from the whole dose curve; as a rule, active = well fitted curve in the direction sought with a large enough effect; inconclusive = small, poorly fitted or top-dose-only effect, or another doubt; inactive = no such curve, though single readings can be large; an effect the other way counts as inactive or inconclusive.

SMILES | Cycloheximide cs | Sm TGR inh | LmPK inhibitor | Tb PYK inh | FBPA Giardia inh | Shiga toxin inh
Cc1cccc(-n2ncc3c(NCc4ccccc4)ncnc32)c1 | 29* | -6% | 1% | 5% | -3% | +
Cc1cc(=O)oc2cc(Oc3ccc([N+](=O)[O-])cc3[N+](=O)[O-])ccc12 | -2 | 50µM* | 1% | 1% | -5% | -4
Cc1ccc(C(=O)c2nc3c(n2O)CCCC3)cc1 | 17 | -1% | 10% | -2% | -7% | 11
O=C1c2ccccc2C(=O)N1c1cccc(-c2csc(Nc3ccc4c(c3)OCO4)n2)c1 | 20* | 50µM* | 0% | x | -18% | 71*
Cc1nnc2n(C3CCCCC3)c(=O)c3c4c(sc3n12)CCC4 | -2 | -25% | 5% | x | -5% | -20
CC1=C(C(=O)Nc2ccc(C)c(C)c2)C2(CCCCCC2)OC1=O | x | 0% | x | -17%[15.4 µM] | x | x
COc1ccc(/C=N/N2CCN(C)CC2)cc1O | 0 | -16% | 0% | 5% | u | 4
O=C(COc1ccc(Cl)cc1Cl)N/N=C/c1cccnc1 | -4 | -1% | -1% | 5% | x | -7
O=C(NCc1ccco1)c1ccc2c(c1)C(=O)c1ccccc1-2 | 19* | 13µM* | -3% | -6% | -6% | 67*
CCOC(=O)c1ccccc1NC(=O)CSc1cc(C)[nH]c(=O)n1 | x | 0% | x | -11% | x | x
COc1ccc2[nH]c3c(c2c1)CCC/C3=N\N | 9.7* | 45µM* | 2% | -9% | -15% | 8
C=C1CCN(CC(=O)OC)S(=O)(=O)c2ccccc21 | 4 | 32µM* | 2% | 4% | 6% | 10
CN(CC(=O)NCC(=O)Nc1ccc(F)cc1)C1CCS(=O)(=O)C1 (configuration not stated) | x | -5% | x | 0% | x | x
COc1ccc2c(c1)c1c(c(=O)n(-c3ccccc3C)c(=O)n1CC(=O)NCc1ccc(C)cc1)n2C | x | 4% | x | 0% | x | x
COc1ccc(-c2csc(Nc3ccc(S(N)(=O)=O)cc3)n2)cc1OC | -6 | -4% | 9% | -20% | -15% | -11
COc1ccccc1Nc1ncc(-c2cccs2)s1 | 40* | 8% | -11% | -12% | 5% | 108*
Cc1nc2ccccc2c(=O)n1-c1ccc(NC(=O)C(F)(F)F)cc1 | x | 17% | x | -1% | x | x
COc1cccc(CNC(C)(C)CO)c1OCc1ccc(Cl)cc1 | -3 | x | 6% | -5% | -1% | -10
CC(C)OCCCN1CC(=O)N2C(c3ccccc3)c3[nH]c4ccccc4c3C[C@H]2C1=O (some centres not stated) | 21* | 6% | 4% | 2% | 9% | 56*
CCOC(=O)c1cc(S(=O)(=O)NCC2CCN(Cc3cccc(C)c3)CC2)cn1C | 7 | -6% | 4% | 1% | x | -6
O=[N+]([O-])c1ccc(C2=NN(c3ccccc3)C(c3ccco3)C2)cc1 (configuration not stated) | 34* | u | -4% | -24% | -17% | 60*
CCCCCNC(=O)c1ccc(NS(=O)(=O)c2ccc3[nH]c(=O)[nH]c3c2)cc1 | -4 | 25µM* | -2% | 1% | x | -21
CCOc1ccc(NC(=O)CSc2nccn2Cc2ccco2)cc1 | 31* | -6% | -3% | -4% | 9% | 41*
CCN(CC)CCN1C(=O)C(=O)/C(=C(/O)c2c(C)[nH]c(C(=O)OC)c2C)C1c1cccs1 (configuration not stated) | 23* | 0% | 2% | -14% | -4% | 24
CCc1cccc(NC(=O)c2cn3c4c(ccc(Cl)c4c2=O)OC(C)C3)c1 (configuration not stated) | x | -1% | x | 4% | x | x
SMILES | Cycloheximide cs | Sm TGR inh | LmPK inhibitor | Tb PYK inh | FBPA Giardia inh | Shiga toxin inh
N#C/C(=C\c1ccc(F)c(Cl)c1)S(=O)(=O)c1ccccn1 | 1 | -10% | -10% | -5% | -15% | 11
COC(=O)c1sc(NC(=O)C(C)C)c(C(=O)OC)c1C | 40* | 0% | -1% | 3% | 20% | 16
CCOC(=O)C1=C(CCl)NC(=O)NC1c1ccc2c(c1)OCO2 (configuration not stated) | -1 | 8.9µM* | -5% | 0% | 1% | x
C/C(=N/O)c1cccc(N2Cc3ccccc3C2)c1 | 18* | 22µM* | 5% | -2% | -12% | 51*
COC(=O)c1ccc(NC(=O)N2CCC(CN3CCc4ccccc4C3)CC2)cc1 | x | -11% | x | 4% | x | x
O=C(/C=C/c1ccco1)N1CCN(c2ncccn2)CC1 | 19* | 20µM* | -4% | -8% | -1% | 92*
Cc1ccccc1NN=Nc1nc2c([nH]1)c(=O)n(C)c(=O)n2C | -3 | 56µM* | -15% | -28% | -21% | -5
CC1CCCN(C(=O)CCc2ccccc2)C1 (configuration not stated) | 9.3* | 3% | -4% | 0% | 6% | +
CC(CNC(=O)Cc1ccc(NC(=O)N2CCSc3ncccc32)cc1)c1ccccc1 (configuration not stated) | x | -1% | x | -1%[15.4 µM] | x | x
CCCOc1ccc(C(=O)Nc2ccc(-c3cc4ccccc4oc3=O)c(C)c2)cc1 | x | 9% | x | 0% | x | x
COCCN1Cc2cc3cc(C)ccc3nc2SC1=Nc1ccc(OC)cc1 | 15* | -19%[57.1 µM] | 2% | -3% | -15% | 64*
COc1ccc(OCc2ccc(-c3nc(C#N)c(N4CCC(C)CC4)o3)o2)cc1 | x | 6% | x | -1% | x | x
O=C(OCC(=O)N1CCC(Cc2ccccc2)CC1)c1ccccc1 | 55* | -4% | -4% | 0% | 4% | 79*
Cc1cc(C)c(C#N)c(Nc2ccc(F)cc2)n1 | -1 | -26% | -6% | 0% | 7% | -9
Oc1c(Br)cc(/C=N/n2c(-c3ccccc3)n[nH]c2=S)cc1Br | -2 | 3% | 18µM* | u | 8% | -5
O=C(CSc1c2c(nc3cc(Cl)ccc13)CCCC2)NCc1ccccc1Cl | x | -5% | x | 3% | x | x
O=C(CSc1nc2sc3c(c2c(=O)n1-c1ccccc1)CCCC3)NCc1ccco1 | -3 | -11% | 0% | -5% | 4% | -12
COc1ccc(N=C2NN=C(c3ccc4c(c3)OCCO4)CS2)cc1 | 21* | -11% | 3% | -27% | -3% | 6
O=C(NCc1ccco1)C(c1cccs1)N(Cc1ccccc1)C(=O)Cn1nnc2ccccc21 (configuration not stated) | 30* | -16% | -2% | -5% | 10% | 49*
O=C(Nc1cccnc1)C1COc2ccccc2O1 (configuration not stated) | 8 | -1% | 2% | 2% | x | -12
Cc1c(C(=O)O)cccc1-c1ccc(C=O)o1 | 35* | -14% | -1% | -10% | -3% | 54*
Cc1ccc(Oc2ncc(CN3CCOCC3)s2)cc1 | 24* | 11% | -3% | 4% | 2% | 61*
NC1=NC(=O)/C(=C\c2cc([N+](=O)[O-])ccc2Cl)S1 | 3 | 5% | -1% | -9% | 6% | -15
O=S(=O)(CCN1C=CC(C(F)(F)F)=NCC1)c1ccc(Cl)cc1Cl | -2 | 25µM* | -3% | 4% | 0% | -10

Screens from PubChem.
